Laboratory results from PubChem BioAssay AID1345083 (National Center for Advancing Translational Sciences (NCATS), 2018).
Out of some 94,000 compounds screened, about 6,200 (6.6%) were called active. About 31% were inconclusive and are not listed. The full list was thinned out, with actives kept by preference. Unmarked numbers belong to inactive results. Calls come from the whole dose curve; as a rule, active = well fitted inhibition curve with a large enough effect; inconclusive = small, poorly fitted or top-dose-only effect; inactive = flat fitted curve, though single readings scatter.

Test: Cytotoxic Profiling in HEK 293 Cell Line of Diverse Libraries Using Quantitative High-Throughput Screening; note: nearly all actives have a fitted effect of over 60% in size
Conditions: HEK 293 viability, ATP luminescence (CellTiter-Glo), 48-72 h; series mostly up to 115 µM; activity change, negative = cytotoxicity: at the top concentration
In short: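 Luminescence from cellular ATP, measured with CellTiter-Glo, indicates HEK 293 viability. Cells plated at 250 cells/well are treated with compound for 48 or 72 hr at 37 degree Celsius before reagent addition.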
% is set by controls: 0 for no effect and ±100 for the full control effect; potency is the fitted concentration of half-maximal effect.

Structure (SMILES)	activity change, negative = cytotoxicity	Potency	outcome
COc1ccc(NC(=O)N2CCC(CC(=O)NCc3ccccc3)C2)cc1OC (stereo not drawn)	-0.0483%		
Cc1ccc(CN[C@@H]2CO[C@H](CNC(=O)N3CCOCC3)[C@H]2O)cc1			inactive [at 172 µM]
O=C(Cc1ccc(F)cc1)N1CCOCC2(CN(Cc3ccccc3)C2)C1		39.8 µM (active)	
Cc1ncsc1C(=O)N1CCC2(CC1)OC(=O)N(Cc1ncccn1)C2(C)c1ccccc1 (stereo not drawn)		inactive	
CCc1nc(-c2c3n(c(=O)n(CC(=O)Nc4cccc(Cl)c4C)c2=O)CCCC3)no1	16%		
Cc1cccc(OCC(=O)N2CCC[C@H]2c2nc(-c3ccccc3)no2)c1	-18.9%		
CCN1C(=O)CCN(Cc2cnn(CC)c2C)CC12CCOCC2	-8.32%		
O=c1n(Cc2ccc(F)cc2)nc2n1CCCCC2	13.5%		
COc1cc(OC)cc(C(=O)N2CCCC(n3cc(-c4nc(C(C)C)no4)nn3)C2)c1 (stereo not drawn)	-23.9%		
O=C(NCC1CCNCC1)c1ccc(C2CCNC2)cc1 (stereo not drawn)	-14.4%		
O=C1NC2(CCN(C(=O)c3ccccn3)C2)Oc2ccccc21 (stereo not drawn)	-8.41% [at 172 µM]		
CCN(CC)C1CCOC2(CCN(C(=O)c3ccncc3)CC2)C1 (stereo not drawn)	-7.62%		
Cc1oc2c(c1C(=O)NC1CCN(C)CC1)CN(C)CC2	1.61%		
CCCn1c(C)cnc1C1CCN(C(=O)C2CCCC2)C1 (stereo not drawn)	-0.0753%		
O=C1CCN(C(=O)[C@@H](Cc2ccccc2)NS(=O)(=O)c2cccc3cccnc23)CCOCCN1	1.59%		
COc1ccc(CCC(=O)NCC(=O)N2CCCCCCNC(=O)CC2c2ccccc2)cc1 (stereo not drawn)	-2.36%		
CN(CCCNC1CCC2(CCNCC2)CC1)c1ccccc1		79.4 µM (active)	
O=C(Cc1cccc(Cl)c1)N1CCC2(CN[S+](=O)([O-])c3cccnc3O2)C1 (stereo not drawn)	4.07%		
CC(C)Cc1ccc(CN2CCC3(CC2)Cc2ccccc2CNC3=O)cc1		22.4 µM (active)	
CNC(=O)c1cc(C2CC2)nc2onc(C3CCCN3C(=O)c3ccccc3)c12 (stereo not drawn)	2.63%		
O=C(C1CCCO1)N1CCC2(CC1)NCCc1c2[nH]c2ccccc12 (stereo not drawn)	-4.46%		
CN1CCCN(C(=O)c2cc(F)ccc2F)c2ccccc21	-29.6%		
NC(=O)[C@@H](Cc1ccccc1)NC(=O)[C@@]1(O)C[C@@H](O)[C@H](O)[C@@H](NC(=O)Nc2ccc(OC(F)(F)F)cc2)C1	0.41%		
